# From article PMC4336329 (PLoS ONE, 2015)
# Out of some 310,000 compounds screened, about 2,200 (0.71%) showed an effect of 50% or more. The effect is printed as a negative number. This excerpt belongs to a sample that is enriched for strong results.
# Target: human ether-à-go-go-related gene (hERG) potassium channel (human, UniProt Q12809)
# Experiment: primary screen, population patch clamp on CHO cells stably expressing hERG; higher = less effect of the substance
# human ether-à-go-go-related gene (hERG) potassium channel, sequence (Q12809 whole entry, looked up): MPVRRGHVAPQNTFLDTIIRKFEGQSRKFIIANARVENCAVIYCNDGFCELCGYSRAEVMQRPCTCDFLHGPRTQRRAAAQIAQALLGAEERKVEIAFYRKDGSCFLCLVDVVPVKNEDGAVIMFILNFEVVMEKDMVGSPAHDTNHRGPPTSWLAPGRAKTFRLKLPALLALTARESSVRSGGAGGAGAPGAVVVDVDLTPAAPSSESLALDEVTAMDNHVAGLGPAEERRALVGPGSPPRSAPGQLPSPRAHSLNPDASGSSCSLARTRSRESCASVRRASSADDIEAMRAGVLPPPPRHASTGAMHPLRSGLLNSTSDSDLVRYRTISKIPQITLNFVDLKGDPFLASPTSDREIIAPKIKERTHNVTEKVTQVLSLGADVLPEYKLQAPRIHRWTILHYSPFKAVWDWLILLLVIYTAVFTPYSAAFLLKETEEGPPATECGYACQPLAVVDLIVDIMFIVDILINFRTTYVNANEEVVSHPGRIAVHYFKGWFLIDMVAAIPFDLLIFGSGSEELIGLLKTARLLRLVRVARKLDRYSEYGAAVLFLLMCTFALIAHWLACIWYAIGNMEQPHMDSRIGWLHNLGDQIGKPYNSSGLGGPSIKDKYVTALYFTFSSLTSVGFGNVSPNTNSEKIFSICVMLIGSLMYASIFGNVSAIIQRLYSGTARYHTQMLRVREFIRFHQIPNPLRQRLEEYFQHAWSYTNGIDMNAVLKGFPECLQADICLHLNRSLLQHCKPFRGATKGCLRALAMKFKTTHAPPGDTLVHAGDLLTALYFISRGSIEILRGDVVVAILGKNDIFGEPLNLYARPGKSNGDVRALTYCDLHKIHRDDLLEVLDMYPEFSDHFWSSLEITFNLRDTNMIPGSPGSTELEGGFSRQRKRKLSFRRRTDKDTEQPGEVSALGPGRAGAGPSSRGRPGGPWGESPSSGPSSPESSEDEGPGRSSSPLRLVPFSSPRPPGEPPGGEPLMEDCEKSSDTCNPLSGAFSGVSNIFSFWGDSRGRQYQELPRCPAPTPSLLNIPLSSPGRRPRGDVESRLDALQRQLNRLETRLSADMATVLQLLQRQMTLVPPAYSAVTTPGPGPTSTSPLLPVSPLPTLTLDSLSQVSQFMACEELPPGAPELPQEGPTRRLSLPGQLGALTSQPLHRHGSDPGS
row,SMILES,"hERG current change (%, negative = inhibition) at 1uM"
1,COc1c(C)cc(C(=O)C2CCCN(Cc3cccc4nccnc34)C2)cc1C (stereo not shown),-21.2%
2,O=C(c1cc2ccccc2oc1=O)N1CCN(CCc2ccccc2)CC1,-60.4%
3,CC1CCC(C(C)C)C(OC(=O)Cn2c(-c3ccc(F)cc3)[n+](C)c3ccccc32)C1.[Cl-] (stereo not shown),-53.9%
4,CN(c1ccccc1)S(=O)(=O)c1cc(C(=O)N2CCN(c3ccccn3)CC2)ccc1Cl,16.5%
5,C=CC[C@@H](C)CC(=O)C(CCCN=[N+]=[N-])SOOc1ccccc1 (stereo partly shown),11.2%
6,Cc1nn(C)c(Cl)c1CN1CCC(CO)(CCOc2ccccc2)CC1,-12.9%
7,Cc1ccc(NC(=O)CSc2sc3c(O)cc(=O)[nH]c3c2C#N)cc1C,0.874%
8,COc1cccc(/C=N/NC(=O)NC23CC4CC(CC(C4)C2)C3)c1O,6.53%
9,N=c1c(C(=O)NC2CCCCC2)cc2c(=O)n3ccccc3nc2n1CC1CCCO1 (stereo not shown),-79.2%
10,COC(=O)c1ccc(CNC(=O)COc2ccccc2Br)o1,12.4%
11,CCOc1cc(CN2CCC(CO)(Cc3cccc(C(F)(F)F)c3)CC2)ccc1OC,-78%
12,Cc1ccc(OCc2nnc(NC(=O)c3ccco3)s2)c(C)c1,17.8%
13,O=C(Cc1ccccc1)Nc1ccc(SC(F)F)cc1,2.98%
14,CCOC(=O)N1CCN(CC(=O)Nc2c(C(=O)OC)[nH]c3ccccc23)CC1,7.01%
15,CCOc1cc(/C=N/NC(=O)CNc2ccc(C)cc2)ccc1OC(=O)c1ccccc1,-0.419%
16,CC1(C)Cc2c(cnn2-c2ccc(F)cc2)C(NC(=O)CCn2cncn2)C1 (stereo not shown),-40.7%
17,COC(=O)c1[nH]c2ccc(C)cc2c1NC(=O)CCN1CCN(Cc2ccc3c(c2)OCO3)CC1,-33%
18,COc1cccc(CN2CCN(Cc3cccc4nonc34)CC2CCO)c1 (stereo not shown),-24%
19,CCc1ccc(CNC(=O)Cn2nc(-c3ccccc3)ccc2=O)cc1,8.46%
20,CCOc1ncccc1C(=O)Nc1ccc(Cl)c(S(=O)(=O)N2CCCC2)c1,2.41%
21,CC(C)OCCCn1c(=NC(=O)c2cccs2)c(C#N)cc2c(=O)n3ccccc3nc21,-67.1%
22,Cc1ccccc1N/N=C1\CCCNC1=O,6.51%

row,SMILES,"hERG current change (%, negative = inhibition) at 1uM"
1,COc1ccc2cc(C(=O)N3CCCCCC3)sc(=O)c2c1OC,1.33%
2,O=C(CN1CCCC1)Nc1ccc(F)cc1,16.6%
3,O=C(CN1CCN(Cc2ccc(F)cc2)CC1)Nc1nc2ccccc2s1,-54%
4,C[C@H]1CN=C(N(C)C)N1CCC1CCCCC1,13.6%
5,Cc1cc(=O)[nH]c2ccc(S(=O)(=O)NC3CCCCC3)cc12,7.42%
6,Cc1ccc(C(=O)N/C(=C\c2ccc(F)cc2)C(=O)NCCN2CCOCC2)cc1,-79.1%
7,O=C(c1cccn2c(=O)c3ccccc3nc12)N1CCN(Cc2ccc3c(c2)OCO3)CC1,-54.4%
8,CN1CCN(CC#CC(C)(O)C2CC3C=CC2C3)CC1.Cl (stereo not shown),10.8%
9,COc1cc2c(cc1OC)C1Cc3ccc(OC)c(OC)c3C[N+]1([O-])CC2 (stereo not shown),14.1%
10,COc1cccc(CN2CCNC(=O)C2CC(=O)N2CCCCO2)c1OC (stereo not shown),7.47%
11,CC1CCN(CCc2nc3cc(NS(=O)(=O)c4ccccc4)ccc3n2C)CC1,-53.3%
12,CN1CCCN(C(=O)c2ccc(Br)s2)CC1,1.6%
13,CCOC(=O)C1(CCOc2ccccc2)CCN(Cc2ccc(C)o2)CC1,-32.8%
14,CS(=O)(=O)Nc1ccc(C(=O)N2CCN(c3ccccc3)CC2)cc1,-31.4%
15,CCOc1ccc(N=C2NC(=O)CS2)cc1,11.1%
16,COc1ccc(CCNc2c3ccccc3nc3ccccc23)cc1OC.Cl,-59.8%
17,COc1ccc(NC(=O)CN2CCN(CC(=O)Nc3ccccc3Cl)CC2)c(OC)c1,-48%
18,O=C1N=C(N2CCOCC2)S/C1=C/c1ccc(-c2ccc(F)cc2)o1,9.65%
19,Cc1ccc(Nc2nc(N)nc(CSc3nc(C)cc(C)n3)n2)cc1,8.5%
20,CCOc1cc(C2/C(=C(/O)c3ccc(OC(C)C)cc3)C(=O)C(=O)N2CCCOC)ccc1O (stereo not shown),21.3%
21,CCOc1cc(N2CCOCC2)c(OCC)cc1NC(=O)c1ccc(C)s1,-1.15%
22,Cl.Clc1ccc(CN2C3=NCCCN3c3ccccc32)cc1Cl,-51.4%

row,SMILES,"hERG current change (%, negative = inhibition) at 1uM"
1,CC(C)(C)C(=O)N1NC(=Nc2ccccc2)SC1(C)C,7.38%
2,O=C(c1ccccc1)c1ccc(OCC(O)CN2CCN(S(=O)(=O)N3CCCCC3)CC2)cc1 (stereo not shown),-12.6%
3,Cc1ccc(C(=O)N/C(=C\c2cccc([N+](=O)[O-])c2)C(=O)NCc2ccncc2)cc1,-65.3%
4,O=C(CN1CCN(Cc2ccccc2)CC1)NC(=O)NC1CCCCC1,-16.1%
5,COc1ccc(NC(=O)CN2CCCCCC2)cc1OC,7.92%
6,Fc1ccc(C[n+]2c(-c3ccccc3)cc(-c3ccccc3)cc2-c2ccccc2)cc1.[O-][Cl+3]([O-])([O-])[O-],-27.1%
7,Cc1ccc(C)c2[nH]c(=O)c(CN(CCN3CCCC3)C(=O)Nc3cccc(Cl)c3)cc12,-35.6%
8,O=C(C1CCC1)N1CCN(c2ccnc3cc(Cl)ccc23)CC1,-59.6%
9,COc1ccccc1/C=C/CN1CCC(n2nccc2NC(=O)C2CC2)CC1,-37.8%
10,OC(COc1cccc2ccccc12)CN1CCN(c2ccc(Cl)cc2)CC1 (stereo not shown),-1.91%
11,CSc1nc2ccccc2cc1/C=C(\C#N)c1ccccc1,9.25%
12,NC(=O)C1CCCN(CC(O)COCc2ccc(Cl)cc2)C1.O=C(O)C(=O)O (stereo not shown),11.5%
13,O=[N+]([O-])c1cc([N+](=O)[O-])c(Oc2cc(Cl)cc(Cl)c2)cc1NN1CCCCC1,11.6%
14,COc1cccc(CNS(=O)(=O)c2c(C(=O)N3CCCCCC3)c(C)n(C)c2C)c1,7.52%
15,Cc1nc2ccccc2nc1CN1CCN(Cc2ccc(F)c(F)c2)C(CCO)C1 (stereo not shown),-6.36%
16,COc1ccc(SC[C@H](CC(C)C)N2CCN(CCc3ccccc3)CCC2=O)cc1,-51.6%
17,Cc1cc(Cl)ccc1Oc1ncnc2oc(-c3ccccc3)cc12,6.84%
18,Cc1cccc(NC(=O)CNC(=O)COc2ccc(C(=O)c3ccc(F)cc3)cc2)c1C,1.92%
19,Cc1nc2ccccn2c1CN(C)C(=O)C1CCC(=O)N(Cc2cccc(F)c2)C1 (stereo not shown),-58%
20,COCCN(C(=O)CSc1nc(-c2ccccc2)cn1N)c1c(N)n(Cc2ccccc2)c(=O)[nH]c1=O,3.04%
21,O=C(c1ccc(F)cc1)C1CCN(C(=O)NCc2ccccc2)CC1,-5.59%
22,O=C(CCCc1ccccc1)c1ccccc1,19.4%

row,SMILES,"hERG current change (%, negative = inhibition) at 1uM"
1,COc1ccccc1C(=O)N/C(=C/c1ccc(Br)cc1)C(=O)NCCO,1.21%
2,CC1CN(CC(O)COc2ccc(C#N)cc2)CCN1CC(O)COc1ccc(C#N)cc1 (stereo not shown),-86.2%
3,CN(C)CCNC(=O)/C(=C/c1ccc(-c2ccc(Cl)cc2Cl)o1)NC(=O)c1ccccc1,-7.71%
4,CC(=O)Oc1ccc(/C(C)=N\N2CCN(Cc3ccc(Cl)cc3)CC2)cc1,-16.4%
5,Cc1ccc2oc(=O)c3cnn(CC(=O)N4CCCc5ccccc54)c3c2c1,4.39%
6,CCOC(=O)c1ccc(NC(=S)N(CCCN2CCN(CC)CC2)Cc2ccco2)cc1,-45.4%
7,O=C(/C=C/c1ccc(F)cc1)N1CCN(c2ncccn2)CC1,18.1%
8,CCOc1ccc(N2C(=O)CC(NCCNc3ccc([N+](=O)[O-])cn3)C2=O)cc1 (stereo not shown),-37.8%
9,CC12CCC(=O)N1C(C(=O)OCC(=O)Nc1cc(S(=O)(=O)N3CCCCC3)ccc1Cl)CS2 (stereo not shown),11.1%
10,COC(=O)C1=COC(OC2OC(CO)C(O)C(O)C2O)C2C1C=CC2(O)CO (stereo not shown),5.93%
11,CCn1ccc(C(=O)NC2CCCC2)n1,8.64%
12,COc1ccccc1CC(=O)N1CCN(c2ccc([N+](=O)[O-])cc2)CC1,-8.15%
13,CCOC(=O)Cc1csc(NC(=O)/C=C\c2ccccc2Cl)n1,7.16%
14,Cc1cc(NCCCN2CCOCC2)n2c(nc3ccccc32)c1C#N,-0.298%
15,CC(=O)Nc1ccc(N2CCC(C)CC2)c([N+](=O)[O-])c1,7.46%
16,O=C(CSc1ccc2nnc(-c3ccccn3)n2n1)Nc1ccc2c(c1)OCO2,2.61%
17,Cc1ccc2nc3c(cc(C(N)=S)c(=N)n3CCCOC(C)C)c(=O)n2c1,-65.1%
18,Cc1ccc(OCCCCN2CCC(C)CC2)cc1.O=C(O)C(=O)O,-0.565%
19,CC1CC(c2ccccc2)n2nc(NC(=O)CCc3ccccc3)nc2N1 (stereo not shown),-1.41%
